Results published in PubChem BioAssay (NCI).
This is part of a sample that, as a whole, favours compounds with a hit. Of some 79,000 tested, about 15% had one in any assay. Calls of active or inactive are those of the source. Rule as the data show it: active = growth inhibition above about 70%; inactive = the rest.

What was measured:
[1] = NCI Yeast Anticancer Drug Screen. Data for the rad50 strain (AID 155);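 also: 0% = growth of vehicle-only cultures of the same strain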; conditions: S. cerevisiae rad50 strain growth inhibition; at 50.0 µM; hits give high values
Outline: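 DNA repair mutant yeast, compound exposure, growth read-out; inhibition is taken relative to vehicle.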

[2] = NCI Yeast Anticancer Drug Screen. Data for the mec2-1 strain (AID 157); conditions: S. cerevisiae mec2-1 strain, at 50.0 µM, hits give high values
Outline: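 Mutant yeast (mec2-1) grown with compound; growth inhibition relative to vehicle control reported.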

[3] = NCI Yeast Anticancer Drug Screen. Data for the sgs1 mgt1 strain (AID 161);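 also: 0% = growth of cultures given vehicle only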; conditions: S. cerevisiae sgs1 mgt1 strain, at 50.0 µM, hits give high values
Outline: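 This yeast growth screen uses a strain with defined DNA-repair lesions; compound-treated growth is compared with vehicle-treated growth.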

[4] = NCI Yeast Anticancer Drug Screen. Data for the cln2 rad14 strain (AID 165);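 also: 0% = growth equal to vehicle treated cultures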; conditions: S. cerevisiae cln2 rad14 strain, at 50.0 µM, hits give high values
Outline: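 Readout is yeast growth inhibition versus vehicle-treated controls, using a strain with cln2 and rad14 alterations exposed to compound.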

[5] = NCI Yeast Anticancer Drug Screen. Data for the bub3 strain (AID 167); conditions: S. cerevisiae bub3 mutant strain, at 50.0 µM, hits give high values
Outline: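 In this screen, a yeast mutant lacking normal mitotic checkpoint function is challenged with compound. Relative growth versus vehicle gives the inhibition value.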

[6] = NCI Yeast Anticancer Drug Screen. Data for the mlh1 rad18 strain (AID 175); conditions: S. cerevisiae mlh1 rad18 strain growth inhibition; at 50.0 µM; hits give high values
Outline: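 Genetically defined yeast (DNA repair-deficient) exposed to compounds; growth inhibition determined relative to vehicle.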

Measured: growth inhibition

Cn1c(N)c(N=O)c(=O)n(C)c1=O
inactive: [1] -28.9% | [2] -18.8% | [3] -1.6% | [4] -12.8% | [5] -5.65% | [6] -9.9%

COC(=O)C(c1ccccc1)C(CBr)(OC)c1ccccc1 (stereo unspecified)
inactive: [1] 18.8% | [2] 8.85% | [3] 12.5% | [4] 15.8% | [5] 13.6% | [6] 27.1%

CC(C)CC(NC(=O)CNC(=O)CNC(=O)OCc1ccccc1)C(=O)O (stereo unspecified)
inactive: [1] -0.1% | [2] 7.75% | [3] -2.1% | [4] -21.8% | [5] -0.9% | [6] 10.8%

O=C(CCBr)NC(=O)OC/C=C\c1ccccc1
inactive: [1] 7.7% | [2] 34.8% | [3] 12.2% | [4] 8% | [5] 5.1% | [6] 15.2%

COc1ccc(C(=O)C(O)c2ccc(OC)cc2)cc1 (stereo unspecified)
inactive: [1] 8.15% | [2] -8.65% | [3] -1.55% | [4] -16.4% | [5] -4.35% | [6] 26.1%

CCN(CC)c1ccc(/C=C\c2c(C)cnc3ccccc23)cc1
inactive: [1] 8.85% | [2] 10% | [3] 17.9% | [4] -24.4% | [5] 34.6% | [6] -9.45%

CC1(C)CC(=O)NC1=O
inactive: [1] 30.8% | [2] 2% | [3] 8.55% | [4] -0.2% | [5] -19% | [6] 9.3%

O=C1CN(c2ccccc2)CC(=O)N2Cc3ccccc3CN12
inactive: [1] -4.05% | [2] 1.2% | [3] 9.8% | [4] 17.1% | [5] 16.7% | [6] 14.7%

O=C(OCc1ccccc1)C1(N2CN(C3(C(=O)OCc4ccccc4)CCCC3)CN(C3(C(=O)OCc4ccccc4)CCCC3)C2)CCCC1
inactive: [1] -8.05% | [2] -5.7% | [3] 2.25% | [4] 16.9% | [5] 13.5% | [6] 2.15%

CCc1cc2c(O)c(c1)Cc1cc(CC)cc(c1O)Cc1cc(CC)cc(c1O)Cc1cc(CC)cc(c1O)Cc1cc(CC)cc(c1O)Cc1cc(CC)cc(c1O)Cc1cc(CC)cc(c1O)C2
inactive: [1] 6.55% | [2] 27.2% | [3] 19.8% | [4] 6.5% | [5] 6.9% | [6] 17.3%

O=C(Nc1ccc(C2=NCCN2)c(O)c1)c1ccc(C(=O)Nc2ccc(C3=NCCN3)c(O)c2)cc1
inactive: [1] 32.6% | [2] 3.95% | [3] 23.2% | [4] 36.2% | [5] 7.5% | [6] 28.6%

CC(=O)C1=C(c2ccccc2)N(C2OC(CO)C(O)C(O)C2O)C(S)=C(C#N)C1c1ccc(Cl)cc1 (stereo unspecified)
inactive: [1] 42.9% | [2] 23.9% | [3] 10.1% | [4] 29.2% | [5] 25.1% | [6] 49%

C1=C(c2ccccc2)CCCC1
inactive: [1] 17.1% | [2] 3.55% | [3] 4.2% | [4] 14.4% | [5] -9.4% | [6] 4.45%

C/C(=N\NC(=O)c1ccncc1)c1ccc(Cl)cc1Cl
inactive: [1] 5.85% | [2] 7.15% | [3] 0.55% | [4] 1.95% | [5] 4.65% | [6] 8.5%

COc1cc([C@@H]2c3cc4c(cc3[C@H](O)[C@H]3COC(=O)[C@@H]23)OCO4)cc(OC)c1OC
inactive: [1] 2.55% | [2] 4.2% | [3] 1.2% | [4] 5.7% | [5] 7.15% | [6] 16.2%

CCCCCCCCCCCCCCCCN1C(=O)C2C(C1=O)C1(Cl)C(Cl)=C(Cl)C2(Cl)C1(Cl)Cl (stereo unspecified)
inactive: [1] 7.85% | [2] -6.3% | [3] -2.55% | [4] -0.65% | [5] -4.6% | [6] 10.2%

O=[N+]([O-])c1ccc(SC2OC(CO)C(O)C(O)C2O)c([N+](=O)[O-])c1 (stereo unspecified)
inactive: [1] 2.05% | [2] 29.4% | [3] 3.95% | [4] -14.2% | [5] -5.35% | [6] 20.8%

N=c1nc2n(cc1F)[C@@H]1O[C@H](CO)[C@@H](O)[C@@H]1O2
inactive: [1] 13.4% | [2] -3.75% | [3] 4.3% | [4] 8.55% | [5] 12.6% | [6] -12.2%

COc1ccc(C(=O)N/N=C/c2c(C)n(C)n(-c3ccccc3)c2=O)cc1
inactive: [1] -54.1% | [2] -18.6% | [3] -61.2% | [4] -6.45% | [5] -52.5% | [6] -48.5%

COC(=O)/C=C(C)/C=C/c1cc(C(C)=O)c(C)o1
inactive: [1] -2.25% | [2] -2.95% | [3] 7.85% | [4] -12.3% | [5] 29.6% | [6] -7.05%

CCCCCCC(C)CC1=C(O)c2ccccc2C(=O)C1=O (stereo unspecified)
inactive: [1] -18.5% | [2] 7.55% | [3] -1.9% | [4] -38.4% | [5] 13.6% | [6] 5.25%

O=C(/C=C/c1ccccc1)NN1CCOCC1
inactive: [1] 13.5% | [2] 3.25% | [3] 24.1% | [4] -34.5% | [5] 6.55% | [6] -2.95%

CS(=O)(=O)Oc1ccc2cc(Br)ccc2c1
inactive: [1] 13.6% | [2] -5.35% | [3] -0.3% | [4] 4.25% | [5] 31.4% | [6] 9.75%

OC(CC(c1ccccc1)c1cccc2ccccc12)(c1ccccc1)c1ccccc1 (stereo unspecified)
inactive: [1] -12.8% | [2] -17.9% | [3] -14.6% | [4] -7.65% | [5] -28.4% | [6] 3.3%

O=C(CC(c1ccccc1)C(Br)(c1ccccc1)[N+](=O)[O-])c1ccccc1 (stereo unspecified)
inactive: [1] 11.8% | [2] -0.45% | [3] -2.75% | [4] 22.2% | [5] -3.4% | [6] -5.8%

Cc1ccc(-c2nc(C)c(C(=O)Nc3ccc(Cl)cc3)s2)cc1
inactive: [1] -36.6% | [2] -25.4% | [3] -59.4% | [4] 2.85% | [5] -12.3% | [6] -65.9%

CC(=O)[O-].[Mn+3].[O-]c1ccccc1C=NCCNCCN=Cc1ccccc1[O-]
inactive: [1] 17.9% | [2] 8.1% | [3] 49.6% | [4] -7.35% | [5] 8.3% | [6] 51.1%

Cc1cc(C)c(S(=O)(=O)O)cc1N
inactive: [1] -2.55% | [2] 2.1% | [3] 6.1% | [4] -42% | [5] -0.05% | [6] -26.1%

CCCC(=O)OCCc1ccccc1
inactive: [1] 12.8% | [2] 10.3% | [3] 16.4% | [4] -65.5% | [5] 5.1% | [6] -26%

CN(C)c1ccc(Cc2ccc(N(C)C)c3cccnc23)c2ncccc12
inactive: [1] -5.45% | [2] -9.65% | [3] 13.7% | [4] -13.4% | [5] 12.3% | [6] 1.4%

N/N=C(\c1nc2ccc([N+](=O)[O-])cc2[nH]c1=O)C(O)c1ccc(Cl)c(Cl)c1 (stereo unspecified)
inactive: [1] 5.7% | [2] -6.65% | [3] -11.1% | [4] -12.7% | [5] 22.3% | [6] -6.6%

Cc1c(C)c(C)c2cc3c(C)c(C)c(C)c(C)c3cc2c1C
inactive: [1] -4.55% | [2] -1.9% | [3] -8.5% | [4] -2.35% | [5] 6.45% | [6] -11.6%

O=[N+]([O-])c1ccc(/C=N/C(/N=C/c2ccc([N+](=O)[O-])cc2)c2ccc([N+](=O)[O-])cc2)cc1
inactive: [1] 8.05% | [2] -6.25% | [3] 6.35% | [4] 1.55% | [5] -4.05% | [6] 23.9%

Cc1ccc(S(=O)(=O)CCN2CCCC2)cc1
inactive: [1] -3.85% | [2] -14.7% | [3] -5.6% | [4] -47.2% | [5] 7.95% | [6] -9.55%

CCCCCCC(=O)/C=C/c1cccc(OCc2ccccc2)c1
inactive: [1] 32% | [2] 3.8% | [3] 13.3% | [4] 13.6% | [5] 18.4% | [6] 13.7%

O=C(NC1CCCN1C(=O)/C=C\c1ccccc1)OCc1ccccc1 (stereo unspecified)
inactive: [1] -8.95% | [2] -4.95% | [3] -13.7% | [4] -62.5% | [5] 0.6% | [6] -12.3%

C[N+](C)(C)CBr
inactive: [1] 36.8% | [2] -11% | [3] -21.5% | [4] -40.6% | [5] 4.75% | [6] -37.2%

CC(C)CCCC(C)C1CCC2C3CCC4CC(=O)/C(=C\O)CC4(C)C3CCC12C (stereo unspecified)
active: [1] 70.3% | [3] 79.4%
inactive: [2] 51.5% | [4] 38.6% | [5] 25.6% | [6] 67.2%

CC1(Cc2ccccc2)NC(=S)NC1=O (stereo unspecified)
inactive: [1] -1.25% | [2] -10.8% | [3] -9.9% | [4] 5.75% | [5] -1.7% | [6] -7.35%

CC(=O)Nc1ccc(NC(=O)c2ccccc2Cl)cc1
inactive: [1] -0.45% | [2] -9.15% | [3] 4.7% | [4] -6.6% | [5] 10.9% | [6] -33.1%

O=C(O)/C=C/C(=O)Nc1ccccc1NC(=O)/C=C/C(=O)O
inactive: [1] 15.2% | [2] 16.2% | [3] 31.2% | [4] 27.8% | [5] 19.9% | [6] -1.9%
